A short description of test [1]: human hepatoma cell viability loss – ATP luminescence, cytotoxicity control for P. falciparum antimalarial project, primary screen (AID 2303;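 active means inhibition above 50%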;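 further: 0% = DMSO wells and 100% = digitonin-killed cells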). To be noted: HepG2 viability, 24-48 h, at 10 µM, stronger effect = higher value.
Test [2] deals with L-lactate dehydrogenase (Plasmodium falciparum (isolate CDC / Honduras)) (UniProt Q27743). The test is described as follows: PfLDH activity inhibition – cell lysate, 3D7 strain, counter-screen for P. falciparum growth inhibition project (AID 2304).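 Further: 0% = vehicle and 100% = reference inhibitor.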 To be noted: P. falciparum 3D7 crude extract, LDH APAD/NBT absorbance; at 2 µM; stronger effect = higher value. A general note: Counterscreens check selectivity or assay interference.

The nature of test [3]: inhibition of 3D7 malaria parasite growth – strain 3D7 (AID 2306).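 Further: 0% = DMSO wells and 100% = chloroquine plus artemisinin control wells.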 The following applies: P. falciparum 3D7 erythrocytic growth, LDH absorbance, 72 h; at 2 µM; stronger effect = higher value.
The target in test [4] is Calcium-dependent protein kinase 1 (Plasmodium falciparum (isolate 3D7)) (UniProt P62344). The test is described as follows: PfCDPK1 kinase inhibitors, biochemical, TCAMS library (AID 1159585; cut-off not given, nearly all actives have IC50 up to about 0.98 µM;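 further: inhibitors leave more ATP so luminescence rises with inhibition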). To be noted: recombinant PfCDPK1, Kinase-Glo ATP depletion luminescence. (In general: Kinase-Glo measures the ATP left after a reaction by luminescence.)
Test [5] deals with Plasmodium falciparum protein kinase 6 (PK6, PF3D7_1337100) (UniProt Q8IDW1). The test is described as follows: PfPK6 kinase inhibitors, biochemical, TCAMS library (AID 1159586). The following applies: recombinant PfPK6, Kinase-Glo ATP depletion luminescence.
The target in test [6] is Protein kinase 7 (PK7), Plasmodium falciparum 3D7 (PF3D7_0213400) (UniProt Q7YTF7). The test is described as follows: inhibition of Plasmodium PK7 catalytic activity – biochemical, TCAMS antimalarial set, Kinase-Glo luminescence (AID 1159587). To be noted: recombinant PfPK7, Kinase-Glo ATP depletion luminescence.
Test [7] concerns the target Calcium-dependent protein kinase 4 (Plasmodium falciparum (isolate 3D7)) (UniProt Q8IBS5). The test is described as follows: PfCDPK4 kinase inhibitors, biochemical, TCAMS library (AID 1159588; cut-off not given, nearly all actives have IC50 up to about 0.91 µM). The following applies: recombinant PfCDPK4, Kinase-Glo ATP depletion luminescence.

inhibition, growth inhibition and outcome data for 21 compounds are collected here from PubChem BioAssay.

The structures appear in SMILES notation. A number with no mark means an inactive call. For part of these data: Results with a measured potency or affinity are listed apart. The source made the active and inactive calls. Unless noted, how the calls were made is not given here.

Sequence of Plasmodium falciparum protein kinase 6 (PK6, PF3D7_1337100) (Q8IDW1 1-305): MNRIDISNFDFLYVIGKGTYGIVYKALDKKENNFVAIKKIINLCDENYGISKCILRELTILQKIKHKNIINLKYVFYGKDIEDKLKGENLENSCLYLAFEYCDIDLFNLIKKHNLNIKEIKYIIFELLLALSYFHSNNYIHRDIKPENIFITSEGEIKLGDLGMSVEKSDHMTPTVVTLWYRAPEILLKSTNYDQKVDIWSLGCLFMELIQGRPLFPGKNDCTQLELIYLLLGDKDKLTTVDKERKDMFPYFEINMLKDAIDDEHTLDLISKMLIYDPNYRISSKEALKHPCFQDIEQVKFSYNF
Sequence of Calcium-dependent protein kinase 1 (Plasmodium falciparum (isolate 3D7)) (P62344 whole entry, looked up): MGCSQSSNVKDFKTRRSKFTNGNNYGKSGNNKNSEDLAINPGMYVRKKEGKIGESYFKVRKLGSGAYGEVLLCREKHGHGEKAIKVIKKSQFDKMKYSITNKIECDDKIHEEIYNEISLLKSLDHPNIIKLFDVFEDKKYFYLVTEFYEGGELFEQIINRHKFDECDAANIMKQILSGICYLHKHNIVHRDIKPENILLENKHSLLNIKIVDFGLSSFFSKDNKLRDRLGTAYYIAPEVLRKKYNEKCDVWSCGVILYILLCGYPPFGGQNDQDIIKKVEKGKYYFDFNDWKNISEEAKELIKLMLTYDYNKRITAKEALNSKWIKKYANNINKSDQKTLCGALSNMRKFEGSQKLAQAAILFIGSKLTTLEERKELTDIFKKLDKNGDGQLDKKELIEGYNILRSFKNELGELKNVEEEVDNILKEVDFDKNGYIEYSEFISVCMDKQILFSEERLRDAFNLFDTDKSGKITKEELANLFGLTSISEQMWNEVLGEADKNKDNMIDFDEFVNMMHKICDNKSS
Sequence of L-lactate dehydrogenase (Plasmodium falciparum (isolate CDC / Honduras)) (Q27743 whole entry, looked up): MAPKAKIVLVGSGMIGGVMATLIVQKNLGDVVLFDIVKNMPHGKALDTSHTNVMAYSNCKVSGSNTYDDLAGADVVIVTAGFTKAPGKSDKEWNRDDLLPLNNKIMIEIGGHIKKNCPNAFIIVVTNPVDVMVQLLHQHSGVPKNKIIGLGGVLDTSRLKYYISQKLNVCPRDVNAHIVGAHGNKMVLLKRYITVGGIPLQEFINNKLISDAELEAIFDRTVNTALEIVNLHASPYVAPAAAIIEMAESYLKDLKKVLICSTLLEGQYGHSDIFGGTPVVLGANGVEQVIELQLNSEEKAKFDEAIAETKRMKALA
Sequence of Calcium-dependent protein kinase 4 (Plasmodium falciparum (isolate 3D7)) (Q8IBS5 whole entry, looked up): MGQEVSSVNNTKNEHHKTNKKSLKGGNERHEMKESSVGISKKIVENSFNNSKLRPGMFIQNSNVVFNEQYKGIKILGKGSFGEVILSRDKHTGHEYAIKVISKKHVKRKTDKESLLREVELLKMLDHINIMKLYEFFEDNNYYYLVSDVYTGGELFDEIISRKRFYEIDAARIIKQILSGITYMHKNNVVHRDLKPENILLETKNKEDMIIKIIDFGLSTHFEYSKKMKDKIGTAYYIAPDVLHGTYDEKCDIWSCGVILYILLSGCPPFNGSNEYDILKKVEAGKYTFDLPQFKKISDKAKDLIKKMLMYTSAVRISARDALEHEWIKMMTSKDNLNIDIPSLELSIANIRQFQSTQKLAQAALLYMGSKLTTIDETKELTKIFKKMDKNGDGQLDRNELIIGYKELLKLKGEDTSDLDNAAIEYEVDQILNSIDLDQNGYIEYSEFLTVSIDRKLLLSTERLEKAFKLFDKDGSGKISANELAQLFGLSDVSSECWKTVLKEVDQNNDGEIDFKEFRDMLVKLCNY
Sequence of Protein kinase 7 (PK7), Plasmodium falciparum 3D7 (PF3D7_0213400) (Q7YTF7 1-343): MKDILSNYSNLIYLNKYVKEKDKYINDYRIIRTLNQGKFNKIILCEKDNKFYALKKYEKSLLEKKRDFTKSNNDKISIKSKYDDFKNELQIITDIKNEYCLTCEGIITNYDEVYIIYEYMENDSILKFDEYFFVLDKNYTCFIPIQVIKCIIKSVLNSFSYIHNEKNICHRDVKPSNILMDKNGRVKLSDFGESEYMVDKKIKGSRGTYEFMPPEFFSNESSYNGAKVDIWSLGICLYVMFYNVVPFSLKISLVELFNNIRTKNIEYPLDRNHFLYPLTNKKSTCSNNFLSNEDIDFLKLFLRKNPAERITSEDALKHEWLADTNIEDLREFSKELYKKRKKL

Regarding `CC(=O)Nc1cccc(Nc2c3ccccc3nc3ccccc23)c1`, the figures for the inhibition in test [1] and in test [2] were 31% and 5%, respectively. Besides, in test [3], the growth inhibition is 82% (active). Besides, the result in test [4], in test [5], in test [6] and in test [7] was inactive.
Regarding `CC(C)CNC(=O)c1ccc(-c2cccc(CN3CCC(N4CCCC4)CC3)c2)nc1`, the values for the inhibition in test [1] and in test [2] were 4% and -3%, respectively. Further, the growth inhibition in test [3] is 81% (active). The outcome in test [4], in test [5], in test [6] and in test [7] was inactive.
As to `CN(C)Cc1cccc(-c2ccc(NC(=O)c3ccc4c(=O)n(Cc5cnn(C)c5)cnc4c3)cc2)c1`, the figures for the inhibition in test [1] and in test [2] were 12% and 2%, respectively. In addition, the growth inhibition in test [3] was 80% (active). In addition, the outcome in test [4], in test [5], in test [6] and in test [7] was inactive.
Turning to `Cc1nn(-c2ccccc2)nc1C(=O)N(Cc1ccc(-c2ccc(CNCCc3ccc(S(C)(=O)=O)cc3)cn2)cc1)C1CC1`, the inhibition (as a rule, the change of the read-out against control, counted positive when it falls) is 9% in test [1] and -2% in test [2]. Further, the growth inhibition in test [3] was 84% (active). For the same compound, the outcome in test [4], in test [5], in test [6] and in test [7] was inactive.
Turning to `COc1ccc(CN2CCN(CC(=O)Nc3cc(Cl)ccc3-n3cncn3)CC2)cc1F`, the values for the inhibition in test [1] and in test [2] were 0% and -1%, respectively. Also, the growth inhibition in test [3] was 93% (active). Also, the result in test [4], in test [5], in test [6] and in test [7] was inactive.
`COc1ccc(Cl)cc1N1CCN(CCCNC(=O)c2ccc(-c3nc4c(C)cccc4[nH]3)s2)CC1`: the inhibition in test [1] was -2%; in test [2], 5%. Further, in test [3], the growth inhibition is 98% (active). Further, the outcome in test [4], in test [5], in test [6] and in test [7] was inactive.
On to `Oc1ccc(CNCC2CCN(CC3CCCCC3)CC2)cc1`, for which the inhibition in test [1] is 9%; in test [2] it was -1%. In addition, the growth inhibition in test [3] is 82% (active). Besides, the outcome in test [4], in test [5], in test [6] and in test [7] was inactive.
Turning to `Cc1nc(Cl)c2c(-c3ccccc3)csc2n1`, the inhibition in test [1] is -11%; in test [2], 1%. In test [3], the growth inhibition is 84% (active). Also, the outcome in test [4], in test [5], in test [6] and in test [7] was inactive.
As to `NC(=O)c1sc(-n2cnc3ccc(C(=O)NCCN4CCOCC4)cc32)cc1OCc1ccccc1C(F)(F)F`, the inhibition in test [1] is -15%; in test [2] it was 1%. The growth inhibition in test [3] was 81% (active). Moreover, the outcome in test [4], in test [5], in test [6] and in test [7] was inactive.
In the case of `O=C(Nc1ccc(C(F)(F)F)cc1)c1cc(Cl)cc2[nH]c(C(F)(F)F)nc12`, the inhibition in test [1] was 86% (active); in test [2], -1%. The growth inhibition in test [3] was 102% (active). The result in test [4], in test [5], in test [6] and in test [7] was inactive.
For `N=C1SC(=Cc2cn[nH]c2-c2ccc(F)cc2)C(=O)N1c1nccs1`, the inhibition is 28% in test [1] and -3% in test [2]. Further, the growth inhibition in test [3] is 91% (active). For the same compound, the outcome in test [4], in test [5], in test [6] and in test [7] was inactive.
Take `CCCN1CCN(CCNc2c3ccccc3nc3ccccc23)CC1`: the results for the inhibition in test [1] and in test [2] were 13% and 3%, respectively. In addition, in test [3], the growth inhibition was 88% (active). Also, the result in test [4], in test [5], in test [6] and in test [7] was inactive.
With `COc1ccc(CCN2CC[C@H](CNc3nc(-c4ccccc4)nc4ccccc34)C2)cc1S(N)(=O)=O`, the values for the inhibition in test [1] and in test [2] were 54% (active) and -4%, respectively. Besides, the growth inhibition in test [3] is 85% (active). In addition, the outcome in test [4], in test [5], in test [6] and in test [7] was inactive.
In the case of `COc1cc(CCNCC(O)c2ccc([N+](=O)[O-])c(OCc3ccccc3)c2)cc(OC)c1OC` (configuration not stated), the inhibition in test [1] is 11%; in test [2] it was -3%. The growth inhibition in test [3] was 98% (active). Further, the outcome in test [4], in test [5], in test [6] and in test [7] was inactive.
For the compound `O=C(NNC(=O)c1ccc(CN2CCC(c3nc4ccccc4[nH]3)CC2)cc1)Nc1ccc(Oc2ccccc2)cc1`, the inhibition was -2% in test [1] and 0% in test [2]. In addition, in test [3], the growth inhibition was 86% (active). Also, the outcome in test [4], in test [5], in test [6] and in test [7] was inactive.
For the compound `O=C(O)CCSc1ncnc2nc[nH]c12`, the results for the inhibition in test [1] and in test [2] were 7% and 6%, respectively. The growth inhibition in test [3] is 103% (active). Moreover, the outcome in test [4], in test [5], in test [6] and in test [7] was inactive.
In the case of `Cc1cc(OCCCN2CCCC2)ccc1NC(=O)COc1ccc(Cl)cc1C(=O)c1cc(C#N)cc(C(F)(F)F)c1`, the figures for the inhibition in test [1] and in test [2] were 18% and 2%, respectively. The growth inhibition in test [3] was 85% (active). In addition, the result in test [4], in test [5], in test [6] and in test [7] was inactive.
Regarding `O=C(O)CCc1ccc(-c2c[nH]c3ncc(-c4ccc5ncccc5c4)cc23)cc1`, the inhibition in test [1] was 30%; in test [2], -3%. Further, the growth inhibition in test [3] was 88% (active). The result in test [4], in test [5], in test [6] and in test [7] was inactive.
As for `S=C(Nc1ccc(Cl)cc1)Nc1ccc(Nc2ccccc2)cc1`, the inhibition is 14% in test [1] and -4% in test [2]. The growth inhibition in test [3] is 84% (active). In addition, the outcome in test [4], in test [5], in test [6] and in test [7] was inactive.
In the case of `COc1ccc2c(c1)C(C)(CCCN(C)C)C(=O)N2C` (configuration not stated), the inhibition in test [1] was 8%; in test [2], -3%. Further, in test [3], the growth inhibition is 93% (active). Further, the outcome in test [4], in test [5], in test [6] and in test [7] was inactive.
Consider `COc1ccc(NS(=O)(=O)c2ccc(Oc3nc(C)nc4sc5c(c34)CCCC5)cc2)cc1`, for which the inhibition is 5% in test [1] and -2% in test [2]. Further, in test [3], the growth inhibition was 96% (active). Also, the result in test [4], in test [5], in test [6] and in test [7] was inactive.
